Results published in the supplement of paper PMC6555819.

How the values were obtained:
Experiment in all cases: PBM binding z-score (relative to random genomic background probes); higher = stronger binding; sequences stand for … in GC…GCGATTGACAGCGTAGAATGAAGG
[1] = test system: FXR:RXRa (NR concentration 270 nM, RXRa partner concentration 90 nM)
How it was run: (§1)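 Binding z-scores were set against random background probes. The data came from custom Agilent 4×180K protein-binding microarrays carrying double-stranded probes with 34-nt variable regions, incubated 1 h with ligand-free nuclear receptor dimers. Partner-specific antibodies detected binding, and scanned fluorescence was regression-normalized.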

[2] = test system: LXRa:RXRa (NR concentration 270 nM, RXRa partner concentration 90 nM)
How it was run: as §1

[3] = test system: LXRa homodimer (NR concentration 270 nM)
How it was run: as §1

[4] = test system: LXRb:RXRa (NR concentration 270 nM, RXRa partner concentration 90 nM)
How it was run: as §1

[5] = test system: LXRb homodimer (NR concentration 270 nM)
How it was run: as §1

[6] = test system: PPARa:RXRa (NR concentration 270 nM, RXRa partner concentration 90 nM)
How it was run: as §1

[7] = test system: PPARg:RXRa (NR concentration 180 nM, RXRa partner concentration 90 nM)
How it was run: as §1

[8] = test system: PPARg:RXRa 270nM:90nM, anti-RXR (NR concentration 270 nM, RXRa partner concentration 90 nM)
How it was run: as §1

[9] = test system: PPARg:RXRa 30nM:10nM, anti-RXR (NR concentration 30 nM, RXRa partner concentration 10 nM)
How it was run: as §1

[10] = test system: PPARg:RXRa 90nM:30nM, anti-RXR (NR concentration 90 nM, RXRa partner concentration 30 nM)
How it was run: as §1

[11] = test system: PPARg:RXRa DBDmut IVT, anti-RXR (DBD mutation: RXRa K156A/R161A, NR concentration 270 nM, RXRa partner concentration 90 nM)
How it was run: as §1

[12] = test system: PPARg:RXRa IVT, anti-PPARg (NR concentration 270 nM, RXRa partner concentration 90 nM)
How it was run: as §1

[13] = test system: PPARg DBDmut:RXRa IVT, anti-PPARg (DBD mutation: PPARg1 K132A/R137A, NR concentration 270 nM, RXRa partner concentration 90 nM)
How it was run: as §1

[14] = test system: PPARg DBDmut IVT, anti-PPARg (DBD mutation: PPARg1 K132A/R137A, NR concentration 270 nM)
How it was run: as §1

[15] = test system: PPARg homodimer (NR concentration 180 nM)
How it was run: as §1

[16] = test system: PXR:RXRa (NR concentration 270 nM, RXRa partner concentration 90 nM)
How it was run: as §1

[17] = test system: PXR homodimer (NR concentration 270 nM)
How it was run: as §1

[18] = test system: RARa:RXR (NR concentration 270 nM, RXRa partner concentration 90 nM)
How it was run: as §1

[19] = test system: RARa homodimer (NR concentration 270 nM)
How it was run: as §1

[20] = test system: RARb:RXRa (NR concentration 270 nM, RXRa partner concentration 90 nM)
How it was run: as §1

Sequence | PBM binding z-score [1] | PBM binding z-score [2] | PBM binding z-score [3] | PBM binding z-score [4] | PBM binding z-score [5] | PBM binding z-score [6] | PBM binding z-score [7] | PBM binding z-score [8] | PBM binding z-score [9] | PBM binding z-score [10] | PBM binding z-score [11] | PBM binding z-score [12] | PBM binding z-score [13] | PBM binding z-score [14] | PBM binding z-score [15] | PBM binding z-score [16] | PBM binding z-score [17] | PBM binding z-score [18] | PBM binding z-score [19] | PBM binding z-score [20]
CCTACTGGTCCATCAGGTCATTGATATCAACGTT | 1.32 | 1.8 | 2.15 | 2.01 | 0.36 | 1.88 | 0.421 | 1.34 | 0.261 | 0.824 | 0.344 | 1.32 | 0.234 | 0.596 | 1.48 | 1.99 | 1.32 | 2.05 | 0.854 | 1.87
TCTGGTAGGTCAGTTGGTCAGCTAACGAGCTGCC | 1.49 | 1.41 | 0.0494 | 1.09 | 0.418 | 2.17 | 1.6 | 2.93 | 2.4 | 2.47 | 3.49 | 4.52 | -0.0249 | -0.0633 | 1.33 | 0.675 | -0.287 | 0.778 | 0.532 | 3.62
GCTTGTAGATCAAGGTTCAGAAAGACTAAGCTAA | -0.0392 | 0.122 | 0.0153 | 0.103 | -0.768 | 2.44 | 4.87 | 5.28 | 3.39 | 5.82 | 1.07 | 1.53 | 0.321 | -0.08 | -0.171 | 0.124 | -0.087 | 0.533 | -0.997 | 0.339
TCTCGGAGGACACGAAAGTTCAGAGCTCGACATC | 1.03 | 2.18 | 2.89 | 0.952 | -0.575 | 1.14 | 0.211 | 1.25 | 2.34 | 1.81 | 1.71 | -0.0575 | -0.141 | -0.597 | 0.949 | 3.3 | 2.7 | 1.27 | 0.226 | 2.78
CCTCGGAGGACAGAAGGTCAGACCTGTCCGCTTT | 1.44 | 1.56 | 0.0539 | 1.3 | -0.489 | 1.9 | 0.19 | 0.86 | -0.764 | 0.0778 | 0.156 | 0.0592 | -1.1 | -2.09 | 1.39 | 1.69 | -0.272 | 2.2 | -0.193 | 3.22
GATACAGGGTCAAGGACAGAGTACGCGTATTGAT | 6.59 | 4.45 | 0.185 | 4 | 0.413 | 5.54 | 5.7 | 5.61 | 2.93 | 4.51 | 3.11 | 3.89 | 1.4 | 0.618 | 2.51 | 3.92 | 0.786 | 4.72 | 1.69 | 4.52
AGAATTAGGTTATTAAGATCAGGGAATTGCGGTC | 0.488 | 0.607 | 0.495 | 0.404 | 0.244 | 1.87 | 1.99 | 2.31 | 1.74 | 1.58 | 6.63 | 5.44 | 1.55 | 1.27 | 1.3 | 0.5 | 0.468 | 0.229 | 1.73 | 0.932
TCTTGTAGATCAGCAGGTTATGAAAGCTGGCCAA | 0.122 | 0.0807 | -0.501 | 0.444 | -0.22 | 0.665 | -0.222 | 1.29 | 2.49 | 1.59 | 1.43 | 0.523 | -0.144 | 0.592 | -0.672 | 0.11 | -0.253 | 0.383 | -0.663 | 0.164
TAGCCTAGGTCATGGGACAGTATACCACGCGAAC | 5.01 | 3.4 | 0.47 | 3.01 | 0.331 | 4.29 | 3.92 | 3.74 | 1.14 | 2.55 | 1.93 | 3.38 | 0.841 | 0.664 | 2.06 | 1.99 | -0.252 | 2.89 | 0.415 | 3.88
TGTCAAAGTTCAAAGCTAACGTAAGTATCCACAC | 6.52 | 6.15 | 3.83 | 4.14 | 1.86 | 5.22 | 7.92 | 7.25 | 4.27 | 7.06 | 0.771 | 3.82 | 1.34 | 1.18 | 2.01 | 4.29 | 3.01 | 3.5 | 1.14 | 5.04
ATCTCTAGGTAAAAGTTCACTGAATCCCGAGGAT | 1.74 | 2.79 | 2.51 | 1.79 | 1.07 | 4.85 | 8.64 | 8.64 | 7.7 | 9.26 | 2.27 | 4.44 | 1.42 | 1.19 | 1.29 | 3.44 | 2.38 | 2.99 | 1.08 | 2.97
TTTTGTAGATCAACAGGAGGTTAAGAAAGATCGA | 0.519 | 1.38 | 0.44 | 1.16 | 0.116 | 1.7 | 0.596 | 1.25 | 1.03 | 1.29 | 1.26 | 1.98 | 1.18 | 1.43 | 0.903 | 0.932 | 0.512 | 1.34 | 1.05 | 0.73
AGAATGAGGTTATTAAGATCAGGAAATTGCGGTC | 1.33 | 1.7 | 0.37 | 1.3 | -0.00704 | 2.59 | 1.63 | 1.8 | 0.356 | 1.47 | 2.71 | 2.49 | 1.18 | 0.481 | 0.657 | 1.3 | 0.566 | 1.3 | 0.579 | 1.42
CCTACCGGGCCAAAGGTCATTGATTCCAATGCTC | 4.82 | 5.29 | 3.7 | 4.97 | 0.797 | 5.89 | 9.76 | 9.09 | 7.65 | 9.83 | 0.996 | 4.7 | -0.596 | -1.68 | 3.08 | 5.32 | 1.52 | 6.45 | 0.836 | 4.35
ATCTCTAGGTAAAGATAGTTCAGTGAATGCAAAT | 0.206 | 4.16 | 0.484 | 0.65 | 0.725 | 0.625 | 0.646 | 0.562 | 1.03 | 0.949 | 2.16 | 1.66 | 1.03 | 1.61 | 0.566 | 0.795 | 0.763 | 0.643 | 0.47 | 0.654
